Source: PubChem BioAssay (NCATS)
Where “and” joins values, the source holds several entries; their conditions need not be identical. Equal entries are not always repeated. Records with an inconclusive call do not appear. A number with no mark means an inactive call. Calls of active or inactive are those of the source. The call rests on the fitted dose curve; in most records, active means well fitted activation curve with a large enough effect; inconclusive means small, poorly fitted or top-dose-only effect; inactive means no such curve, though single readings can be large or run the other way.

Molecular target: Cellular tumor antigen p53 (Homo sapiens) (UniProt P04637)
Sequence (P04637 whole entry, looked up): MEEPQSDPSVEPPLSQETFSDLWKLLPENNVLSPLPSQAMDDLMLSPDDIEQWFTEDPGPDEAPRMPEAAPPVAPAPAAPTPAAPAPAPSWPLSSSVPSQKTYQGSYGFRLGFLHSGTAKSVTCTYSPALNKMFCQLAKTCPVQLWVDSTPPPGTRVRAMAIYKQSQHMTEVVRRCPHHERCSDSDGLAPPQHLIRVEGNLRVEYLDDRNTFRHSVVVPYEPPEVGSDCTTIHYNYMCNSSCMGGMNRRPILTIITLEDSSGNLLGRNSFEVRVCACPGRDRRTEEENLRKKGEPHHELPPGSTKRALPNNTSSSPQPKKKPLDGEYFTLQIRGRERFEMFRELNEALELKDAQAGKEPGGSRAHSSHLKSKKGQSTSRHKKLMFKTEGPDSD
Assay: Primary qHTS for small molecule compounds that upregulate eGFP-tagged delta133p53alpha (in N-terminal) cells. (AID 2060322); further: nearly all actives have a fitted effect of over 75% in size;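 on activation: series mostly up to about 56 µM; 0% = DMSO vehicle and 100% = reference activator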
Settings: NCI-H358 eGFP-delta133p53alpha fluorescence, 24 h; activation: active compounds read high
In short: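 NCI-H358 cells pre-induced 24 h with 10 ng/ml doxycycline to express N-terminal eGFP-delta133p53alpha, then dosed 24 h at 37C without doxycycline; fixed, Hoechst-stained, GFP intensity by laser scanning cytometry, normalized to DMSO (0%) and 57.5 uM 5-azacytidine (100%).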
Potency means the concentration at half of the fitted maximal effect.

| SMILES | activation | Potency |
| --- | --- | --- |
| CC(=O)OC(C)OC(=O)C(C)c1ccc(-c2ccccc2)c(F)c1 (stereo not given) | -24.3% |  |
| OCc1ccccn1 | 8.37% |  |
| Nc1ccc(S(=O)(=O)NC(=O)c2ccccc2)cc1 | 5.08% |  |
| CCCCCCCCCCCCCCC[C@H](O)[C@@H](N)CO | 18.4% |  |
| CC(=O)N[C@@H](CC(C)C)C(=O)O | 0% |  |
| O=C1c2cccc(O)c2C(=O)c2c(O)cccc21 | -22.6% |  |
| NC(=O)N/N=C/c1ccc([N+](=O)[O-])o1 | 16.7% and -23.4% |  |
| CCOC(=O)/C=C(C)/C=C/C=C(C)/C=C/c1c(C)cc(OC)c(C)c1C | 9.6% |  |
| COc1ccc(C(=O)c2ccccc2O)c(O)c1 | 10.9% |  |
| CCCCC(=O)O[C@]1(C(=O)CO)CC[C@H]2[C@@H]3CCC4=CC(=O)CC[C@]4(C)[C@H]3[C@@H](O)C[C@@]21C | 29.3% |  |
| CC(=O)NCc1c(I)c(NC(C)=O)c(I)c(C(=O)O)c1I | 16.4% |  |
| CN1CCN(C(=O)C2CCCCC2)CC1 | -11.7% |  |
| NS(=O)(=O)c1cc(C(=O)O)cc(N2CCCC2)c1Oc1ccccc1 | -9.6% |  |
| NC1=N[C@@]2(c3cc(NC(=O)c4ccc(F)cn4)ccc3F)COC[C@@H]2CS1 | 87.4% |  |
| Cc1cc(O)c(C)c(C)c1O | 17.5% |  |
| O=C(O)CCC(=O)Nc1ccc(S(=O)(=O)Nc2nccs2)cc1 | -3.95% |  |
| Cc1ncc([N+](=O)[O-])n1C | -0.565% |  |
| CCCCCC(=O)O[C@]1(C(C)=O)CC[C@H]2[C@@H]3CCC4=CC(=O)CC[C@]4(C)[C@H]3CC[C@@]21C | 23.2% |  |
| CCCCCOC(=O)Nc1nc(=O)n([C@@H]2O[C@H](C)[C@@H](O)C2O)cc1F (stereo not given in full) | -14.6% |  |
| Nc1ccc(-c2ccc3ccccc3n2)cc1 | 29.5% |  |

| SMILES | activation | Potency |
| --- | --- | --- |
| O=C1C(=O)c2ccccc2C(O)=C1C1CCC(c2ccc(Cl)cc2)CC1 (stereo not given) | -33.3% |  |
| N#C/C(=C1\SCC(c2ccccc2Cl)S1)n1ccnc1 (stereo not given) | 5.08% |  |
| CC1(C)C(=O)CCC2(C)C1C(O)C=C1COC(=O)C12O (stereo not given) | 25.2% |  |
| C[C@]12CCC(=O)C=C1[C@@H]1CC1[C@H]1[C@H]3[C@@H]4C[C@H]4[C@@]4(CCC(=O)O4)[C@@]3(C)CC[C@H]12 (stereo not given in full) | 8.34% |  |
| CCCCC1C(=O)N(c2ccccc2)N(c2ccc(O)cc2)C1=O (stereo not given) |  | 4.37 µM (active) |
| O=C(CN1C(=O)C2(CCCC2)NCC1c1cc(F)cc(F)c1)Nc1ccc2c(c1)CC1(C2)C(=O)Nc2ncccc21 (stereo not given) | 0.477% |  |
| CNC(=O)c1ccccc1Sc1ccc2c(C=Cc3ccccn3)n[nH]c2c1 | -28.7% |  |
| O=C(O)Cn1c(C(=O)Nc2nc(-c3ccccc3Cl)cs2)cc2ccccc21 | 5.08% |  |
| CC1(C)S[C@@H]2[C@H](NC(=O)C(c3ccccc3)S(=O)(=O)O)C(=O)N2[C@H]1C(=O)O (stereo not given in full) | -13% |  |
| CCC(=O)O[C@H]1[C@H](O[C@@H]2[C@@H](C)[C@H](O[C@H]3C[C@@](C)(OC)[C@@H](O)[C@H](C)O3)[C@@H](C)C(=O)O[C@H](CC)[C@@](C)(O)[C@H](O)[C@@H](C)C(=O)[C@H](C)C[C@@]2(C)O)O[C@H](C)C[C@@H]1N(C)C | 0.837% |  |
| CCCCC1(COC(=O)CCC(=O)O)C(=O)N(c2ccccc2)N(c2ccccc2)C1=O | -7.34% |  |
| COc1cc(C(=O)N2CCOCC2)cc(OC)c1OC | 20.9% |  |
| CC(=O)Oc1ccc(C2(c3ccc(OC(C)=O)cc3)C(=O)Nc3ccccc32)cc1 | -31.1% |  |
| CN(C)CCCSc1ccccc1NC(=O)/C=C/c1ccccc1 | -10% |  |
| NC(=O)c1nnn(Cc2cc(Cl)c(C(=O)c3ccc(Cl)cc3)c(Cl)c2)c1N | -8.58% |  |
| C#C[C@]1(O)CC[C@H]2[C@@H]3CCC4=CC(=O)CC[C@@H]4[C@H]3CC[C@@]21C | 7.34% |  |
| N#Cc1ccc(-c2csc(NN=C3CCCC3)n2)cc1 | -8.94% |  |
| CC1(C)SCCN(S(=O)(=O)c2ccc(OCC#CCO)cc2)[C@@H]1C(=O)NO | 9.74% |  |
| CC(C(=O)O)c1cccc(Oc2ccccc2)c1 (stereo not given) | 32.2% |  |
| O=C(O)Cc1csc(-c2ccc(Cl)cc2)n1 | 15.3% |  |
